From ChEMBL document CHEMBL3988442, “University of Dundee, Small-Polar-MMV Screening Library” (2021)

molecular target: AMP-activated protein kinase, AMPK (Homo sapiens) (UniProt P54646+O43741+P54619+Q9UGJ0+Q9Y478+Q13131+Q9UGI9); experiment: AMP-dependent Kinase enzyme assay. An in vitro enzyme assay that detects ADP turnover that is directly proportional to AMPK activity. This uses naive AMPK that is activated during the assay with MK-8722; format: functional; design: scale not given: direction of the effect not stated beside the values; details: 30 µM

SMILES | Percent Effect
CN1CCCC(c2cccc(-c3ccccc3F)n2)C1 (centres undefined) | 16.2%
CC(C)n1cc(CN(C)C[C@@H]2CCCN3CCCC[C@H]23)cn1 | 3.96%
Cc1ccsc1C(CNC(=O)c1cc(=O)c2ccccc2[nH]1)N(C)C (centres undefined) | 13.7%
CN(CCCOc1ccccc1Cl)C(=O)CN1C(=O)CCNC1=O | 7.42%
Cc1cc(N2CCOC(c3ccccn3)C2)nc(N)n1 (centres undefined) | 10.1%
Cc1ncsc1C(=O)N1CCCC1c1c(C)nn(C)c1C (centres undefined) | 1.43%
Fc1ccc(OCCCNC2=NCCCN2)cc1 | 0.73%
Cc1ccc(F)c(CNc2ccn(CCC(N)=O)n2)c1 | -4.33%
Cc1nnc(C(C)N2CCN(Cc3noc(C(C)(C)C)n3)CC2)o1 (centres undefined) | -8.02%
CCCc1nnc(N2CCC(N3CCCCCC3)CC2)o1 | -2.81%
FC(F)(F)c1cccc(OC2CCN(Cc3ccccn3)CC2)c1 | 2.09%
Cc1occc1CNc1ncccc1S(N)(=O)=O | 6.37%
Fc1cccc(-c2n[nH]cc2-c2nc(CN3CCOCC3)no2)c1 | 5.95%
O=C(c1nc(=O)[nH]c2ccccc12)N1CCCC(CC2CC2)(C(=O)O)C1 (centres undefined) | -0.821%
CCc1c(C)nc(-n2nc(-c3cccs3)cc2N)[nH]c1=O | -6.28%
Cc1ccccc1C(NC(=O)CCCS(C)(=O)=O)C(C)(C)C (centres undefined) | 7.1%
CCC(C(=O)NCc1nc(C)cc(C(F)(F)F)n1)n1cccn1 (centres undefined) | 4.67%
CCNC(=O)C1CCN(Cc2ccccc2OCC(F)(F)F)CC1 | -3.27%
COCC(=O)N1CCN(C(C)c2ncc(-c3ccccc3)o2)CC1 (centres undefined) | 2.58%
COCCN(CCOC)c1nc2c(s1)c(C)nn2C | 0.796%

SMILES | Percent Effect
CN(C)Cc1nc(C(=O)N2CCCC(COc3ccc(F)cc3)C2)cs1 (centres undefined) | 8.59%
COC(=O)c1ccc(NC(=O)CCNCc2ccco2)cc1 | 2.04%
CNc1ncc(C(=O)N2CCCC(CO)(CCCOC)C2)cn1 (centres undefined) | 5.91%
CC[C@@H](CO)NC(=O)c1cc(COc2ccc(OC)cc2Cl)[nH]n1 | -0.681%
COc1ccc(N2CCC(NC(=O)c3ccc(C#N)cc3)CC2)cc1 | 5.1%
CC1CN(C)CCN1C(=O)c1cccn1Cc1ccncc1 (centres undefined) | 1.97%
O=C(NCCn1ccnc1-c1cc2n(n1)CCNC2)c1ccc(F)cc1 | 1.27%
COC(=O)c1ccc(N(C(=O)c2ccncc2)C(C)C)c(C)c1 | -1.62%
O=C1NC(C(=O)NCc2cccnc2Oc2ccccc2F)CO1 (centres undefined) | 4.53%
Cc1ccc(-n2ncc3c2CCCC3N)cc1C (centres undefined) | 16.9%
O=C(NC1CCOCC1)c1cccc(C2CCCNC2)c1 (centres undefined) | 2.1%
CC(Cc1cccc(F)c1)C(=O)NS(=O)(=O)c1cnn(C)c1 (centres undefined) | -5.21%
COc1ccccc1NC(=O)c1cnc(C2CCN(C(C)=O)C2)nc1C (centres undefined) | 5.26%
CCN(Cc1ccc2c(c1)OCO2)c1ncc(S(N)(=O)=O)s1 | 1.52%
Cc1nn(C)c(C)c1CC(=O)NCC1(C(N)=O)CCOCC1 | -4.43%
Cc1nonc1CN(C)c1nc(-c2ccco2)nc2c1CCN(C)CC2 | 4.86%
Cc1noc(C)c1C(=O)N1CCC(c2cc3cnccc3[nH]2)CC1 | 16.4%
CC(C)c1ocnc1C(=O)Nc1cccc(Cn2ccccc2=O)c1 | 8.27%
COCCCN1CC2(CCN(C(=O)c3ccc(=O)n(C)c3)CC2)CC1=O | 9.31%
